Measurements published in PMC4336329 (PLoS ONE, 2015).
The campaign covered roughly 310,000 compounds. About 14,000 (4.5%) showed an effect of 50% or more. The effect is printed as a negative number. This is one part of a sample in which strong results are shown more often than they occur.

Molecular target: human ether-à-go-go-related gene (hERG) potassium channel (human, UniProt Q12809)
Test: primary screen, population patch clamp on CHO cells stably expressing hERG; higher = less effect of the substance
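Further: peak tail current of the secondary pulse compared with the same well before compound.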

Chain of human ether-à-go-go-related gene (hERG) potassium channel (Q12809 whole entry, looked up): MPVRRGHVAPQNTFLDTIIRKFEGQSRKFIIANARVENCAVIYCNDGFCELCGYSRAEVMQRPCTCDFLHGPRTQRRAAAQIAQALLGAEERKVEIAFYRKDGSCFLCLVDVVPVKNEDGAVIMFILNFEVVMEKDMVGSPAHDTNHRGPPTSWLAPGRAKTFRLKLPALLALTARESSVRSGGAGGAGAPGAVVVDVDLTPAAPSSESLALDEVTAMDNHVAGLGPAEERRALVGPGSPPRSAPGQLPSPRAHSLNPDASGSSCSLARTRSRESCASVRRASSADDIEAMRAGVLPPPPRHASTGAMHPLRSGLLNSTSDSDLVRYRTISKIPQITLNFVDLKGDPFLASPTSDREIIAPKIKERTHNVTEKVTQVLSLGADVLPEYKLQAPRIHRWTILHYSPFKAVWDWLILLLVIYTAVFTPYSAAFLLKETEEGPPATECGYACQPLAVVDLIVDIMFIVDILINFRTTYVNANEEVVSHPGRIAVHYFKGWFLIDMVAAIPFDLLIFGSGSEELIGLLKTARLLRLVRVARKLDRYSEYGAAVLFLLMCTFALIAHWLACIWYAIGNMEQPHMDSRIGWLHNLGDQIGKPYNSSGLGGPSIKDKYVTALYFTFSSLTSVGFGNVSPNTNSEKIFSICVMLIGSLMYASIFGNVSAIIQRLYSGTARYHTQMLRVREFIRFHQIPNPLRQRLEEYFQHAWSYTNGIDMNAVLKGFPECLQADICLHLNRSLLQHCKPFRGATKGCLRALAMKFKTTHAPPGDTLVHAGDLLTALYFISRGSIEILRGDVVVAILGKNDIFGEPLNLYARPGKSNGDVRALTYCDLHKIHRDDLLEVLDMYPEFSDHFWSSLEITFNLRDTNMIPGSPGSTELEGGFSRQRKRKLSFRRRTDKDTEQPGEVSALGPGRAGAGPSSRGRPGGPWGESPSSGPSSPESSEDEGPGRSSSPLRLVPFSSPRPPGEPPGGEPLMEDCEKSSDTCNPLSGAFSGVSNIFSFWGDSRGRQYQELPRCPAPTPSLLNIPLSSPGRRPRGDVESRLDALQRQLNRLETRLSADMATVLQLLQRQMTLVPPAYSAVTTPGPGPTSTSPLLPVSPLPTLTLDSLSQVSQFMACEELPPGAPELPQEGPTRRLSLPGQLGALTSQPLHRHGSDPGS

Row | Structure (SMILES) | hERG current change (%, negative = inhibition) at 10uM [%]
1 | CCOC(=O)c1ccc(NC(=O)C2CC2)cc1 | -18.4
2 | COCCN1C=C2C(=O)C(C)(OC(=O)CCc3ccccc3)C(=O)C=C2C=C1c1ccc(C#N)cc1 (centres unmarked) | -72.4
3 | COc1cccc(N2CCN(C(=O)c3oc4ccccc4c3NC(=O)Cc3ccc(OC)c(OC)c3)CC2)c1 | -14.1
4 | COc1ccc(C2c3ccc(O)cc3Oc3ncn4nc(-c5ccco5)nc4c32)cc1OC (centres unmarked) | 22.8
5 | Cc1ccc(C(=O)N/C(=C/c2ccccc2)C(=O)NCc2ccncc2)cc1 | -65.2
6 | CC(C)c1nc(N2CCN(C(=O)c3ccco3)CC2)c(C#N)c2c1COC(C)(C)C2 | -71.5
7 | COc1cccc(OC)c1C(=O)Nc1c(C(=O)N2CCN(c3ccccn3)CC2)oc2ccccc12 | -61.6
8 | Cc1cccc(N2CCN(C(=S)NCCc3ccccc3)CC2)c1C | -5.03
9 | Cc1nn(CCC#N)c(NC(=O)c2ccccc2)c1P(=O)(Nc1ccc(Br)cc1)N1CCOCC1 (centres unmarked) | 20.6
10 | COc1ccc(NC(=O)CN2CCN(c3nc(-c4ccc(F)cc4)cs3)CC2)c(OC)c1 | 20.7
11 | COC(=O)CSc1nnc(-c2ccco2)n1-c1ccc(C)cc1 | -24.2
12 | CCn1cc(CN2CCC(C(=O)Nc3cccc(-c4cscn4)c3)CC2)cn1 | -15.4
13 | O=C(c1cc(C2CC2)on1)N1CCN(c2ccc(F)cc2)CC1 | -43.4
14 | Cc1nc(NC(=O)CSc2nnc3ccccn23)c(Cl)cc1Cl | -3.58
15 | CCOc1ccc(CN2CCN(CCCn3cccn3)CC2CCO)cc1 (centres unmarked) | -80.1
16 | c1cc(-c2nnn(CCOCCn3nnc(-c4ccncc4)n3)n2)ccn1 | -0.329
17 | CCCCC(=O)N1CCN(c2nc3ccc(F)cc3s2)CC1 | -65.3
18 | CCOc1[nH]n(-c2ccccc2)c(=O)c1C=NCc1ccncc1 | -50
19 | CC(C)COc1ccc(C(=O)OCC(=O)N(C)CC(=O)Nc2ccc(F)cc2)cc1 | 6.57
20 | CCCc1nnc(NC(=O)CCC(=O)NCc2ccccc2OC)s1 | 21.4

Row | Structure (SMILES) | hERG current change (%, negative = inhibition) at 10uM [%]
21 | Cc1ccc2c(c1)C(=O)N(CCCCO)C2=O | 20.1
22 | c1ccc(C2=Nn3c(nnc3-c3ccco3)SC2)cc1 | -25.9
23 | CCCCn1c(N)c(N(CC(C)C)C(=O)CSC(C)C(=O)Nc2cc(C)on2)c(=O)[nH]c1=O (centres unmarked) | 9.14
24 | Cc1cc2ncn(C(=O)N3CCCCC3)c2cc1C | 3.24
25 | O=C(O)COc1ccc(Br)cc1/C=N\Nc1ccccn1 | 15.2
26 | O=C(COC(=O)CNC(=O)c1ccccc1F)Nc1ccc2[nH]c(=O)[nH]c2c1 | 10.2
27 | COc1ccc(S(=O)(=O)N2CCC(NC(=O)c3cccnc3)CC2)cc1 | -64.7
28 | Oc1cccc(/C=N/c2c(-c3ccco3)nc3ccccn23)c1 | 6.9
29 | Cc1cc(C)[n+](Cc2ccccc2)cc1C(N)=O.[Cl-] | 16.6
30 | CC(C)(C)NCC(O)COc1c(F)cc(Br)cc1F.Cl (centres unmarked) | -7.38
31 | O=C(NC1CCCCC1)C(c1cccs1)N(CC1CCCO1)C(=O)c1csnn1 (centres unmarked) | -16.1
32 | O=C(Cc1cccs1)N1CCC(c2nc3c(nnn3Cc3ccc(F)cc3)c(=O)[nH]2)CC1 | -38.9
33 | COc1ccc(CNC(=O)CC2C(=O)NCCN2C2Cc3ccccc3C2)cc1 (centres unmarked) | -28.5
34 | CN(CC(=O)NC(=O)NCc1ccco1)Cc1nc2ccccc2c(=O)[nH]1 | -3.41
35 | O=C(CCCc1nc(-c2ccc(Cl)cc2)no1)Nc1cccnc1 | -24.6
36 | Cc1ccc(-c2nn(C)c(=O)c3ccccc23)cc1CNC(=O)c1ccco1 | -36.7
37 | CCOc1ccccc1N1CCN(C(=O)CC(C)(C)C)CC1 | 0.665
38 | O=C(CSc1cn(CC(=O)N2CCOCC2)c2ccccc12)N1CCOCC1 | 12.8
39 | C/C(=N\NC(=O)COc1ccc(C(C)(C)C)cc1)c1ccc(-n2ccnc2)cc1 | -58.9
40 | COc1ccc(CCN(C)C(=O)C2CCCN(Cc3ccc(OC)c(OC)c3)C2)cc1OC (centres unmarked) | 9.21

Row | Structure (SMILES) | hERG current change (%, negative = inhibition) at 10uM [%]
41 | Nc1nc(NC(=O)c2ccccc2)nn1-c1ccccc1 | -70.9
42 | CCN1CCN(c2c(Cl)cccc2NC(=O)c2ccc3nsnc3c2)CC1 | -49.5
43 | COc1cccc(NC(=O)CCC(=O)Nc2cccc(OC)c2)c1 | 10.5
44 | CCc1cccc2c(C(=O)COC(=O)c3cnc(C)cn3)c[nH]c12 | 2.87
45 | COc1ccc(C(=O)Nc2ccc3nc(N4CCCCC4)cc(C)c3c2)c(OC)c1 | 4.06
46 | CN(C)c1cccc2cccc(N(C)C)c12 | -3.13
47 | CCOC(=O)N1CCC(N2C(=O)c3ccccc3C2Nc2ccccc2)CC1 (centres unmarked) | -9.74
48 | CCc1ccc(C(=O)N/N=C/c2cccc3ccccc23)nc1 | 1.8
49 | CC(C)(C)OC(=O)N1CC(O)CC1C(=O)OCC(=O)c1ccc(Cl)cc1 (centres unmarked) | -16.4
50 | O=C(c1ccc(F)cc1)N1CCN(c2ccc([N+](=O)[O-])cc2-n2cccc2)CC1 | -65
51 | CCOC(=O)c1cnc2ccc(OCC)cc2c1N1CCN(c2ccccc2)CC1 | 13.9
52 | COCCn1c(SCC(=O)Nc2cccnc2Cl)nc2cc(Cl)ccc2c1=O | -29.6
53 | CCOC(=O)C1=C(C)N=c2s/c(=C\c3cccc(OCC(=O)O)c3)c(=O)n2C1c1ccccc1OC (centres unmarked) | 28.7
54 | O=C(c1cccs1)N1CCCC(c2nc3c(nnn3Cc3cccc(Cl)c3)c(=O)[nH]2)C1 (centres unmarked) | -36.6
55 | Cc1cc(C)nc(N2CCN(C(=O)CCC(=O)Nc3nnc(CC(C)C)s3)CC2)n1 | -6.7
56 | O=C(c1ccc(Br)o1)N1CCN(Cc2ccccc2Cl)CC1 | -12.6
57 | Cn1c(CN2CCCCC2)nc2cc(NC(=O)c3ccc(F)cc3)ccc21 | -54.2
58 | CCOc1ccc2ncc(S(=O)(=O)c3ccccc3)c(N3CCN(c4ccccc4)CC3)c2c1 | -2.21
59 | COc1ccc(CCNC(=O)c2cccs2)cc1 | 10.9
